# The whole screen tested about 360,000 compounds, of which about 7,500 (2.1%) were called active. About 20% were inconclusive and are not listed. Calls come from the whole dose curve; as a rule, active = well fitted inhibition curve with a large enough effect; inconclusive = small, poorly fitted or top-dose-only effect, or effect the other way; inactive = flat fitted curve, though single readings scatter. Shown is part of a subset that was picked to be rich in actives. Where a call stands in place of a potency, no number is given.
# Test: Nrf2 qHTS screen for inhibitors; note: nearly all actives have a fitted effect of over 60% in size
# Conditions: A549 ARE-Fluc reporter, luciferase luminescence, 18-24 h; series mostly up to 46 µM
# Description: NIH Molecular Libraries Probe Production Network [MLPCN]
# NIH Chemical Genomics Center [NCGC]
# Assay Provider: Shyam Biswal, Johns Hopkins University
# Nrf2 is a transcription factor that maintains cellular redox homoestasis and protects cells from xenobiotics. Nrf2 binds to the antioxidant response element (ARE) to induce gene expression of a broad spectrum of genes that encode for antioxidants. […] Finding a small molecule that act as an inhibitor of Nrf2 function would represent a novel therapeutic target that could lead to improvement in survival of patients undergoing chemo- and/or radio- therapy.
# This is the Nrf2 activity measured in the luminescent read.
# 1. Shibata, T., et al., Genetic Alteration of Keap1 Confers Constitutive Nrf2 Activation and Resistance to Chemotherapy in Gallbladder Cancer. Gastroenterology, 2008.
# 2. Sjoblom, T., et al., The consensus coding sequences of human breast and colorectal cancers. Science, 2006. 314(5797): p. 268-74.
# NCGC Assay Protocol Summary:
# A concentration-response assay was performed with A549 ARE_Fluc cells which are suspended in 5% FBS OPTI-MEM. Five uL were dispensed into 1536-well white TC-treated plate using the Kalypsys dispenser to achieve a density of 5000 cells/well in all columns except column 1. The plate is incubated at 37deg C at 5% CO2 for 2 hours before 23 nL of compounds are added with the Kalypsys pin tool equipped with a 1,536-pin array containing 10-nL slotted pins (FP1S10, 0.457-mm diameter, 50.8 mm long; V&P Scientific). The control compounds Budesonide and Staurosporine are both added at a concentration of 2mM and Budesonide is also added as a 1:10 titration, starting at 200uM, to achieve dose-response. After an 18-24 hour incubation at 37deg C at 5% CO2, 5ul of medium is added to column 1. Afterwards 1ul of 5x of CellTiter-Fluor (Promega) is added to every well. The plate is then incubated at 37deg C at 5% CO2 for 30 minutes before they are read on the ViewLux (Perkin Elmer) for a fluorescent read Ex=405(10)/Em=525(10) for a 3 second exposure, 2x binning, and high gain. Then 3 uL of 3x BugLite is dispensed into all wells and the plate is incubated at ambient room temperature for 15 minutes. Afterwards another ViewLux read is performed using the clear filter to get a luminescent read with the settings of 40 second exposure, 2x binning, and high gain. Cytotoxicity is assessed through the first fluorescent read and then biochemical activity against Nrf2 is measured in the luminescent read.
# Potency is the fitted concentration of half-maximal effect.
row,SMILES,Potency
1,CCC(C)(O)C(=O)OC1C(=O)OC2CC3C(C)=CC(=O)C(O)C3(C)C3C4(O)OCC23C1C(C)C4O (stereo not given),0.58 µM (active)
2,CCN(CC)C(=O)Oc1ccc(NC(=O)N2CCOCC2)cc1,inactive
3,CNCC(O)c1cc(F)c(OCc2ccccc2)c(OCc2ccccc2)c1F (stereo not given),inactive
4,COc1cccc(C(=O)Nc2ccc(-c3cc(C(F)(F)F)nn3-c3ccccc3)cc2)c1,14.6 µM (active)
5,C[C@]12CCCCC1=CC(=O)C1C2CC[C@@]2(C)C1C[C@@H](F)[C@@H]2O (stereo not given in full),inactive
6,CC(=O)c1c(O)n(C2CCCCCC2)c(=O)[nH]c1=O,inactive
7,COC(=O)C1=C(c2ccc(F)cc2F)C[C@@H]2CC[C@H]1N2C(=O)NC1CC1,inactive
8,C[C@]12CCC3C(CC[C@H]4C[C@@H](O)CC[C@]34C)C1CC[C@@H]2O (stereo not given in full),inactive
9,Oc1ccc2c3c1OC1[C@H](O)CC[C@@]4(O)[C@@H](C2)N(CC2CC2)CC[C@]314 (stereo not given in full),inactive
10,CC=C(C)C(=O)OC1CCN2CC=C(COC(=O)C(O)(C(C)OC)C(C)(C)O)C12 (stereo not given),inactive
11,O=C(O)c1cc[c]([Sb](=[O])([OH])[OH])cc1[N+](=O)[O-],inactive
12,COc1ccc(-c2nn(CCC#N)cc2C(=O)Nc2ccc(C(C)=O)cc2)cc1,inactive
13,Cn1cc(/C=C/c2nc3ccccc3c(=O)n2-c2ccccc2)c2ccccc21,inactive
14,COP(=O)(NS(=O)(=O)c1ccccc1)OC,inactive
15,CC12CCC3C(CCC4CC(=O)CCC43C)C1CC(=NO)C2=O (stereo not given),inactive
16,c1cc2c(cc1CCNC1CCCCCC1)OCO2,inactive
17,C[C@]12CC[C@H](O)C[C@H]1CC[C@@H]1C2CC[C@]2(C)[C@@H](C3=CC(=O)OC3)[C@@H](O)C[C@]12O (stereo not given in full),1.84 µM (active)
18,CC1C(=O)OC2CCN3CC=C(COC(=O)C(C)(O)C1(C)O)C23 (stereo not given),inactive
19,CCC(=NCCc1ccccc1)c1c(O)n(C2CCCCC2)c(=O)[nH]c1=O,20.6 µM (active)
20,COc1cc(Cn2c(N)c(C(=O)NCc3ccco3)c3nc4ccccc4nc32)cc(OC)c1OC,inactive
21,COC1=C[C@@H]2[C@@H]3Cc4ccc(OC)c(O)c4[C@]2(CCN3C)CC1=O,inactive
22,COC(=O)C1=C(c2ccc(F)cc2OCc2ccccc2)C[C@@H]2CC[C@H]1N2C(=O)NCc1ccc(Cl)cc1,23.1 µM (active)
23,COC1C(O)C(C)OC(OC2CCC3(C=O)C(CCC4C3CCC3(C)C(C5=CC(=O)OC5)CCC43O)C2)C1O (stereo not given),0.0231 µM (active)

row,SMILES,Potency
1,O=C(Nc1cccc(OC(=O)N2CCCCC2)c1)N1CCOCC1,16.4 µM (active)
2,c1ccc(Cc2nn3c(Cn4cnc5ccccc54)nnc3s2)cc1,23.1 µM (active)
3,CC/C(=N\NC(=O)c1ccccc1O)c1c(O)n(Cc2ccccc2)c(=O)[nH]c1=O,inactive
4,O=C1NC(=O)C(CCOc2ccccc2)(CCc2ccccc2)C(=O)N1,inactive
5,Cc1ccccc1NC(=O)COC(=O)c1cc(C)n(C2CC2)c1C,inactive
6,CC[C@H]1CC2CN3CCc4c([nH]c5ccccc45)C(C(=O)OC)(C2)C13 (stereo not given in full),inactive
7,O=c1[nH]c(=O)n(CCc2ccc(F)cc2)c(O)c1/C=N/N1CCCCC1,inactive
8,CCOC(=O)CC(SP1(=S)OCC2(CCCCO2)C(C2CCCCO2)O1)C(=O)OCC (stereo not given),inactive
9,C=C(C)C1(CCCC)C(=O)NC(=S)NC1=O,inactive
10,c1cc2c(cc1C1OCC3C(c4ccc5c(c4)OCO5)OCC13)OCO2 (stereo not given),inactive
11,CCc1ccc(OCC(=O)N2CCN(CC(=O)Nc3ccccc3Cl)CC2)cc1,inactive
12,CC1CC=CCC12C(=O)NC(=S)NC2=O (stereo not given),inactive
13,c1ccc(CCN2CCC3(CC2)OCCO3)cc1,inactive
14,COC(=O)C1=C(c2cc3ccccc3s2)C[C@@H]2CC[C@H]1N2C(=O)NC(C)C,inactive
15,CN(C)C(=O)Oc1ccc(NC(=O)N2CCOCC2)cc1,inactive
16,COC1=CC=C2[C@H]3Cc4ccc(OC)c5c4[C@@]2(CCN3C)C1O5 (stereo not given in full),inactive
17,C[C@]12CCC3C(CC[C@H]4[C@H](O)[C@H](O)CC[C@]34C)C1CC[C@@H]2O (stereo not given in full),inactive
18,CCn1cc2nc(SCc3ccccc3Cl)n(CCc3ccccc3)c(=O)c2n1,18.4 µM (active)
19,CN(C)CC1Oc2ccccc2OC1(O)c1ccccc1 (stereo not given),14.6 µM (active)
20,CC12CCC(O)CC1CCC1C2CCC2(C)C(C(=O)CC(O)C(F)(F)F)CCC12 (stereo not given),inactive
21,Cc1ccc(N(C)C(=O)Oc2cccc3ccc(C)nc23)cc1,inactive
22,CC(CC(C#N)(c1ccccc1)c1ccccc1)N1CCCCC1 (stereo not given),inactive
23,CC1([N+](=O)[O-])COP(=O)(Nc2ccc(F)cc2)OC1 (stereo not given),inactive

row,SMILES,Potency
1,O=P1(Oc2ccccc2)CC(O)C(O)C(COCc2ccccc2)O1 (stereo not given),inactive
2,COc1ccc(C2NCc3ccc4c(c3-n3cccc32)OCO4)cc1OC (stereo not given),inactive
3,CCCCCCCCCCCCn1ccc(=N)cc1,20.6 µM (active)
4,O=c1[nH]c(CN2CC=C(c3ccccc3)CC2)nc2scc(-c3cccs3)c12,inactive
5,c1ccc(C(CN2CCCCC2)c2ccccc2)cc1,inactive
6,CC(C)Oc1cccc(C(=O)C2CCCN(C3CCOCC3)C2)c1 (stereo not given),inactive
7,O=C1NC(=O)C(Cc2ccccc2)C(=O)N1,inactive
8,COCc1cc(OC(=O)N(C)C)nc(-c2ccc(C)c(Cl)c2)n1,inactive
9,Cc1ccc(NC(=O)CN(C)CC(=O)Nc2cccc(F)c2)cc1[N+](=O)[O-],11.6 µM (active)
10,Cc1cc(C(=O)OCC(=O)Nc2c(F)cccc2F)c(C)n1C1CC1,inactive
11,C[C@]12CCC3C(CC[C@H]4[C@H](O)[C@H](O)CC[C@]34C)C1CCC2=O (stereo not given in full),inactive
12,CCCCC(=O)N/N=C/c1c(O)n(-c2ccccc2)c(=O)[nH]c1=O,inactive
13,COC(=O)C1=C(c2ccc3ccccc3c2)C[C@@H]2CC[C@H]1N2C(=O)NCCO,inactive
14,CCCn1c(C(=O)c2ccccc2OC)nc2ccccc21,inactive
15,C[C@]12CCC3C(CC[C@H]4C[C@@H](O)CC[C@]34C)C1C[C@@H](O)[C@H]2O (stereo not given in full),inactive
16,COc1cccc(CN2CCCC(C(=O)c3ccccc3SC)C2)c1O (stereo not given),inactive
17,COC(=O)C1=C(c2c(C)noc2C)C[C@@H]2CC[C@H]1N2C(=O)NCc1ccc2c(c1)OCO2,inactive
18,Cn1cc(C(=O)OCC(=O)N2CCCC2)c2ccccc21,inactive
19,COC(=O)[C@@H]1C(OC(=O)c2ccccc2)CC2CCC1N2C (stereo not given in full),inactive
20,COC(=O)C1=C(c2ccc(Cl)c(C(F)(F)F)c2)C[C@@H]2CC[C@H]1N2C(=O)NC(C)C,inactive
21,CCC(=O)OC(Cc1ccccc1)(c1ccccc1)C(C)CN(C)C (stereo not given),inactive
22,CN1CCc2cc3c(cc2[C@H]1[C@@H]1OC(=O)c2c1ccc1c2OCO1)OCO3,inactive
23,O=C1N=c2ccccc2=C/C1=C\c1c(O)[nH]c(=S)[nH]c1=O,inactive

row,SMILES,Potency
1,Cc1ccc(Cl)cc1N1CCN(C(=O)C2CCC(CNS(=O)(=O)c3cccs3)CC2)CC1 (stereo not given),10.3 µM (active)
2,Cc1nn(-c2ccccc2)c(C)c1NC(=O)COC(=O)Cc1ccccc1,inactive
3,COC(=O)C1=C(c2ccccc2)C[C@@H]2CC[C@H]1N2C(=O)NCc1ccco1,inactive
4,CCC(=O)c1ccc(OCC(=O)N2CCN(CC(=O)Nc3ccc(C)cc3)CC2)cc1,inactive
5,NS(=O)(=O)c1ccc(CCNC(=O)c2ccc(Cl)c(S(=O)(=O)N3CCCCCC3)c2)cc1,10.3 µM (active)
6,O=C(CCC(=O)N1C[C@H]2C[C@@H](C1)c1cccc(=O)n1C2)NCc1ccccc1C(F)(F)F,inactive
7,O=C1C=C(NS(=O)(=O)c2ccccc2)C(=O)c2ccccc21,23.1 µM (active)
8,CC[C@H]1CN2CCc3cc(OC)c(OC)cc3[C@@H]2C[C@@H]1C[C@H]1NCCc2cc(OC)c(OC)cc21,0.411 µM (active)
9,C[C@]12CC[C@H](O)CC1=C([N+](=O)[O-])CC1C2CC[C@@]2(C)C1CC[C@@H]2O (stereo not given in full),inactive
10,CCOc1ccc(CNC(=O)c2cccc(Nc3nc4ccccc4n4nnnc34)c2)cc1OC,7.31 µM (active)
11,Cc1ccc(C(C)C)c(OCC(=O)N2CCN(CC(=O)N3CCOCC3)CC2)c1,inactive
12,CN1CCC(N(C)Cc2cccnc2)CC1,inactive
13,COc1ccc2c(c1)[C@]13CCCCC1C(C2)N(C)CC3 (stereo not given in full),inactive
14,CC1CNCCN1c1ccc(Cl)cc1 (stereo not given),inactive
15,CCN1C(=O)NC(=O)C2(CCCC2)C1=O,inactive
16,CC1CCCN1CCC(C(N)=O)(c1ccccc1)c1ccccc1 (stereo not given),inactive
17,COc1ccc(NC(=O)c2cn(CCC#N)nc2-c2ccc([N+](=O)[O-])cc2)cc1,inactive
18,O=C1C2(Cl)C3(Cl)C4(Cl)C(Cl)(Cl)C5(Cl)C3(Cl)C1(Cl)C5(Cl)C24Cl (stereo not given),inactive
19,CCCCC(=O)N/N=C/c1c(O)n(CCC2=CCCCC2)c(=O)[nH]c1=O,18.4 µM (active)
20,CC(=O)C1(O)CCC2C3CCC4=C(Cl)C(=O)CCC4(C)C3CCC21C (stereo not given),inactive
21,CCC1(CC(C)c2ccccc2)C(=O)NC(=O)NC1=O (stereo not given),inactive
